FLuc modulator – qHTS profiling assay for firefly luciferase inhibitor/activator using purifed enzyme and Km concentrations of substrates (counterscreen for miR-21 project). purified FLuc, Km substrates, luminescence inhibition. Potency, µM (top dose mostly 57.5 µM), hits mostly inhibitors. 360,000 tested, 6.9% active. AID 588342, 2011; also: nearly all actives have a fitted effect of over 55% in size
Target sequence (P08659 whole entry, looked up): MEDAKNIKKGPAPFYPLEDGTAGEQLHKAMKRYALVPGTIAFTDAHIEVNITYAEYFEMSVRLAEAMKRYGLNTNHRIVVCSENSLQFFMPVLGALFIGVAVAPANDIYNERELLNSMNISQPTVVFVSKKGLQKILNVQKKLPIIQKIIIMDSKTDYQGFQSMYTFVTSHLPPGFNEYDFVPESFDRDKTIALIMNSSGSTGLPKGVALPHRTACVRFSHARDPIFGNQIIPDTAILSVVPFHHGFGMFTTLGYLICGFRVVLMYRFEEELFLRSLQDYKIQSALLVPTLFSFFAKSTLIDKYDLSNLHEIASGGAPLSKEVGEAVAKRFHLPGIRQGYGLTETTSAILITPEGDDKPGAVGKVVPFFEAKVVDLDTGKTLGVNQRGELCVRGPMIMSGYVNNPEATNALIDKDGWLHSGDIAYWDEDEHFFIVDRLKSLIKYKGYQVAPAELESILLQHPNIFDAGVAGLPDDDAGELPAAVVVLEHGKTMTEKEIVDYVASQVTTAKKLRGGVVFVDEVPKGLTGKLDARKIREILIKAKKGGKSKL
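Biochemical qHTS of compounds, final roughly 60 µM downward over six points, against 10 nM purified firefly luciferase using Km concentrations of substrates (10 uM D-luciferin, 10 uM ATP) in Tris acetate pH 7.5 buffer; luminescence output.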
NPC1 promoter act – qHTS Assay for NPC1 Promoter Activators; Huh7 NPC1 promoter luciferase reporter, 24 h; Potency, µM (series often up to 9.22 µM), actives largely listed as activators; 320,000 tested, 2.4% active; AID 485313, 2010; also: nearly all actives have a fitted effect of over 60% in size
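NPC1 promoter–luciferase Huh7 cells; 24 h compound; luminescence.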
Rab9 promoter act – qHTS Assay for Rab9 Promoter Activators; Huh7 Rab9 promoter-luciferase reporter, luminescence, 24 h; Potency, µM (titrated, usually from 9.22 µM), usual class: activators; 320,000 tested, 2.8% active; AID 485297, 2010; also: nearly all actives have a fitted effect of over 60% in size
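Quantitative HTS format; Huh7 Rab9-luciferase reporter cells (1500/well) receive compound 2 h post-plating, incubate 24 h at 37 °C, then get luciferase reagent for 10 min before luminescence reading.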
ELG1 genotox – qHTS screen for small molecules that induce genotoxicity in human embryonic kidney (HEK293T) cells expressing luciferase-tagged ELG1. HEK293T ELG1-luciferase reporter, luminescence, 16 h. Potency, µM (series often up to 46 µM), hits mostly activators. 330,000 tested, 1.3% active. AID 504466, 2011; also: nearly all actives have a fitted effect of over 60% in size
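DMSO vehicle served as control against compound-treated ELG1-luciferase HEK293T cells; exposure lasted 16 hr at 37 °C and 5% CO2, followed by ONE-Glo luminescence detection after 30 min.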
SMN2 splice enh – qHTS Assay for Enhancers of SMN2 Splice Variant Expression; HEK293 SMN2-luciferase splicing reporter, luminescence, 30-36 h; Potency, µM (series often up to 46.1 µM), most hits filed as activators; 210,000 tested, 2.8% active; also: nearly all actives have a fitted effect of over 55% in size
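HEK293 cells carry an SMN2 […]–luciferase reporter in which exon 7 inclusion puts luciferase in frame. Cells were plated 10-12 h before compound addition, then incubated 30-36 h at 37C. ONE-Glo luminescence was read; sodium butyrate at 4.5 mM final served as control.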
ELG1 DNA repair – qHTS screen for small molecules that inhibit ELG1-dependent DNA repair in human embryonic kidney (HEK293T) cells expressing luciferase-tagged ELG1; HEK293T ELG1-luciferase reporter, luminescence, 16 h; DNA damage induced by 5-fluorouridine; Potency, µM (highest dose often 46.1 µM), most hits filed as inhibitors; 330,000 tested, 2.3% active; also: nearly all actives have a fitted effect of over 55% in size
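DMSO vehicle served as the neutral condition. Each well held 2,000 cells given 5-fluorouridine plus compound; after 16 hr at 37 °C/5% CO2, ONE-Glo was added and luciferase measured 30 min later.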
Each line names hits and unclear results; the compound was inactive in the other large screens. The list is not random: actives were taken first. Their share in the collection is about 9.3%. Calls follow the shape of the dose curve; as a rule, active = well fitted curve in the direction sought with a large enough effect; inconclusive = small, poorly fitted or top-dose-only effect, or another doubt; inactive = no such curve, though single readings can be large; an effect the other way counts as inactive or inconclusive.

O=C(Nc1nc(-c2ccccn2)cs1)c1ccc([N+](=O)[O-])o1	FLuc modulator inconclusive, ELG1 DNA repair inconclusive (no result: SMN2 splice enh)
O=C(NC(Cc1c[nH]c2ccccc12)C(=O)O)/C(=C\c1ccc2c(c1)OCO2)NC(=O)c1ccccc1 (configuration not stated)	none (no result: SMN2 splice enh)
COc1ccc(NC(=O)Nc2ccc3c(c2)C(=O)N([C@@H](C)CO)C[C@@H](C)[C@@H](CN(C)CC2CCCCC2)O3)cc1	ELG1 DNA repair inconclusive (no result: FLuc modulator, NPC1 promoter act, Rab9 promoter act, SMN2 splice enh)
COc1cc(C=O)ccc1OCCCOc1ccccc1C(=O)O	FLuc modulator 1.9µM, NPC1 promoter act inconclusive, Rab9 promoter act inconclusive, ELG1 DNA repair inconclusive
COCCn1c(C)cc(C2=NNC(=NC3CC3)SC2)c1C	FLuc modulator 0.24µM, ELG1 DNA repair 5.2µM
O=C1CCCN1CCCNc1ncccc1[N+](=O)[O-]	none (no result: SMN2 splice enh)
Cc1ccc(/C=N/Nc2nc(Cl)c(Cl)cc2Cl)s1	FLuc modulator 6.01µM, NPC1 promoter act inconclusive, Rab9 promoter act inconclusive, ELG1 genotox inconclusive, SMN2 splice enh inconclusive, ELG1 DNA repair inconclusive
CC(C)Oc1ccc2c(=O)c(-c3ccccc3)coc2c1	FLuc modulator 1.7µM, NPC1 promoter act 0.79µM, Rab9 promoter act 0.89µM, ELG1 genotox 9.2µM, SMN2 splice enh 3.2µM, ELG1 DNA repair inconclusive
O=C(NC(=S)Nc1nc2ccccc2s1)c1ccco1	FLuc modulator 1.5µM, NPC1 promoter act inconclusive, Rab9 promoter act inconclusive, ELG1 genotox inconclusive, SMN2 splice enh 11µM, ELG1 DNA repair inconclusive
COC(=O)c1ccc(NC(=O)Nc2ccc3c(c2)OCO3)cc1	FLuc modulator 6.7µM, NPC1 promoter act inconclusive, Rab9 promoter act inconclusive, ELG1 genotox inconclusive, ELG1 DNA repair inconclusive (no result: SMN2 splice enh)
c1ccc2c(Nc3ccc(N4CCOCC4)cc3)nc(N3CCOCC3)nc2c1	ELG1 DNA repair 9.2µM (no result: SMN2 splice enh)
CC1=C2C(=COC(C)C2C)C(=O)C(C(=O)O)=C1O (configuration not stated)	none (no result: FLuc modulator, NPC1 promoter act, Rab9 promoter act, ELG1 genotox, ELG1 DNA repair)
Cc1ccc(/C=N/NC(=O)c2ccc3nc[nH]c3c2)s1	FLuc modulator inconclusive, ELG1 DNA repair inconclusive
CCCN1C2CCCC1CC(NC(=O)C1CCCCC1)C2 (configuration not stated)	none
CC(C)(C)N=Cc1cc(-c2ccccc2)sc1O	FLuc modulator 5.4µM, NPC1 promoter act 2.8µM, Rab9 promoter act 2.2µM, ELG1 genotox 9.2µM, ELG1 DNA repair inconclusive
CC(C)c1ccc(Nc2nnc(SCC(=O)Nc3ncc(S(=O)(=O)c4ccc([N+](=O)[O-])cc4)s3)s2)cc1	FLuc modulator 0.849µM, NPC1 promoter act 2.82µM, Rab9 promoter act 1.41µM, ELG1 genotox inconclusive, SMN2 splice enh 22.4µM, ELG1 DNA repair inconclusive
CCCC(=O)Nc1cccc(NC(=O)c2ccc3c(c2)OCO3)c1	FLuc modulator inconclusive, SMN2 splice enh inconclusive
CC(C)CC(=O)N/C(N)=N/c1nc2ccccc2o1	FLuc modulator 8.49µM, NPC1 promoter act 1.58µM, Rab9 promoter act 1.41µM, ELG1 genotox inconclusive, ELG1 DNA repair inconclusive (no result: SMN2 splice enh)
Cc1oc(/N=C/c2ccc(Cl)cc2)c(C#N)c1C	FLuc modulator 10.7µM
O=C(CNCc1ccccc1Cl)Nc1ccc2c(c1)OCCO2	FLuc modulator 21.3µM, NPC1 promoter act 3.16µM, Rab9 promoter act 2.82µM, ELG1 genotox inconclusive, ELG1 DNA repair inconclusive (no result: SMN2 splice enh)
Cc1ccc(CN(C(=O)Cn2nnc3ccccc32)C(C(=O)NCc2ccco2)c2ccc(C)o2)cc1 (configuration not stated)	ELG1 DNA repair 23.1µM
O=C1/C(=C\c2ccc(Br)o2)SC(=Nc2ccccc2)N1c1ccccc1	ELG1 DNA repair inconclusive
CC(=O)N1CCC(C(=O)N2CCN(S(=O)(=O)c3cccs3)CC2)CC1	none (no result: SMN2 splice enh)
Cc1ccccc1Nc1oc(-c2ccccc2)nc1-c1cccs1	none (no result: FLuc modulator, NPC1 promoter act, Rab9 promoter act, ELG1 genotox, ELG1 DNA repair)
Cc1ccccc1-n1c(C)nnc1SC(C)C(=O)NCC1CCCO1 (configuration not stated)	none (no result: SMN2 splice enh)
O=C(N/N=C/c1ccc(F)cc1)c1cc(-c2ccccn2)nc2ccccc12	none (no result: SMN2 splice enh)
COc1ccc(OC)c(-c2csc(NC(=O)Cc3ccccc3)n2)c1	FLuc modulator 11µM (no result: SMN2 splice enh)

Compound activity deposited in PubChem by National Center for Advancing Translational Sciences (NCATS).
